According to PubChem BioAssay (EPA / NIEHS):
Values joined by “and” are separate entries in the source; they are usually repeats but may differ in a detail not shown here. Equal entries are not always repeated. Results filed as inconclusive are left out. More than one record can exist for a structure, and the calls need not agree. Active and inactive are the calls of the source. How the source made its calls, unless noted: active means hit-call score of the fitted dose curve at least 0.9, where 1 is the maximum; inconclusive means response in the unintended direction; inactive means score below 0.9.

Key:
[1] = BSK_3C_VCAM1: BioMAP Diversity Plus: 3C Assay for Vascular cell adhesion molecule 1 (VCAM1) Biomarker Activity (AID 2282999; active means hit-call score of the fitted dose curve at least 0.9, where 1 is the maximum; inactive means score below 0.9); conditions: BioMAP 3C HUVEC, VCAM1 ELISA, cytokine-stimulated; actives raise or lower the signal
In short: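 Human umbilical vein endothelial cells (3C system), biomarker read by ELISA 24 h after dosing; bidirectional fit against DMSO baseline. Cytotoxicity tracked by SRB total-protein staining in parallel cultures at biomarker time.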

[2] = BSK_4H_Eotaxin3: BioMAP Diversity Plus: 4H Assay for Eotaxin 3 Biomarker Activity (AID 2283000; active means hit-call score of the fitted dose curve at least 0.9, where 1 is the maximum; inactive means score below 0.9); conditions: primary human endothelial cells (HUVEC); actives raise or lower the signal
In short: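 HUVEC, 24 h post-dose, ELISA for Eotaxin-3/CCL26. Gain or loss of signal fitted bidirectionally vs DMSO baseline.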

[3] = read-out: Intercellular Adhesion Molecule 1 (ICAM1), ICAM1 (gene 3383); experiment: BSK_3C_ICAM1: BioMAP Diversity Plus: 3C Assay for Intercellular Adhesion Molecule 1 (ICAM1) Biomarker Activity (AID 2283003; active means hit-call score of the fitted dose curve at least 0.9, where 1 is the maximum; inactive means score below 0.9); conditions: primary human endothelial cells (HUVEC); actives raise or lower the signal
In short: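 HUVEC primary cells stimulated under 3C conditions; ICAM1 measured by ELISA 24 h after compound dosing. Curves fitted bidirectionally against the DMSO baseline. Overt cytotoxicity checked by SRB staining of parallel cultures.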

[4] = target: human Retinoic Acid Receptor beta (RARb), RARB (gene 5915) (UniProt P10826); experiment: ATG_RARb_TRANS: Attagene TRANS-FACTORIAL HepG2 Assay for human Retinoic Acid Receptor beta (AID 2283004)
human Retinoic Acid Receptor beta (RARb), RARB (gene 5915), sequence (P10826 whole entry, looked up, the tested form may be a part): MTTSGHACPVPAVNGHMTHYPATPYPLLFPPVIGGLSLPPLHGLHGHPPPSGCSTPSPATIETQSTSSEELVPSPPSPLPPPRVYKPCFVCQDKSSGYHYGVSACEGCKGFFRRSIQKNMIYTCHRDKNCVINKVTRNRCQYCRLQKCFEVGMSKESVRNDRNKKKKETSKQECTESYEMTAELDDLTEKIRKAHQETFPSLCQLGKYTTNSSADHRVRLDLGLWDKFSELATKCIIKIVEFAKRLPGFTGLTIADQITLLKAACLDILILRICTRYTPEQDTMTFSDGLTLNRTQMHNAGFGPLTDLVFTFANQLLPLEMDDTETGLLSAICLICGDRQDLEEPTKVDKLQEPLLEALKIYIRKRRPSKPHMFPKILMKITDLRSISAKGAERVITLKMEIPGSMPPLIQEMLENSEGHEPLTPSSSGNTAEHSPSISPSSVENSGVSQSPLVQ
In short: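 HepG2 cells transiently transfected with multiplexed GAL4-UAS reporter units expressing chimeric NR–Gal4 fusions; 24 h compound exposure. Reporter mRNA quantified by RT-PCR, 6-FAM labelling, HpaI digestion and capillary electrophoresis; gain-of-signal fitted against DMSO baseline.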

[5] = target: Retinoic acid receptor alpha (Homo sapiens) (UniProt P10276); experiment: ATG_RARa_TRANS: Attagene TRANS-FACTORIAL HepG2 Assay for human Retinoic Acid Receptor alpha (RARa) (AID 2283005)
Retinoic acid receptor alpha (Homo sapiens), sequence (P10276 whole entry, looked up, the tested form may be a part): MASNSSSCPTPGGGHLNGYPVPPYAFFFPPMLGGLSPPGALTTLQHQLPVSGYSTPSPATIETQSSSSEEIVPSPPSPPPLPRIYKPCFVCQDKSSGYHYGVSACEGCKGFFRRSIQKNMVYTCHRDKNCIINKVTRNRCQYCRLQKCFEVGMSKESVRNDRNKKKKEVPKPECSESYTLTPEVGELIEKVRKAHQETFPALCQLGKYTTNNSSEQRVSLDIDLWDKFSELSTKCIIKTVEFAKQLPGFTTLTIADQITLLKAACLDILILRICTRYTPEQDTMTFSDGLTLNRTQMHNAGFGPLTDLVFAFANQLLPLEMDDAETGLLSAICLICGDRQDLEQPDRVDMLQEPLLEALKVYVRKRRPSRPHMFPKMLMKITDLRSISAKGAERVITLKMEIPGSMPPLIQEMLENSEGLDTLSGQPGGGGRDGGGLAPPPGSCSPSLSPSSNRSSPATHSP
In short: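 HepG2 transiently transfected with multiplex GAL4-UAS reporter units including a human RARa–GAL4 chimera; 24 h compound exposure. Reporter mRNA quantified by RT-PCR, 6-FAM labeling and capillary electrophoresis; gain of signal versus DMSO.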

[6] = BSK_3C_Proliferation: Cell Proliferation Assessment in the BioMAP Diversity Plus: 3C Assay (AID 2283006; active means hit-call score of the fitted dose curve at least 0.9, where 1 is the maximum; inactive means score below 0.9;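 on AC50: potency may reflect either rise or fall in cell number versus DMSO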); conditions: primary human endothelial cells (HUVEC)
In short: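 Subconfluent HUVEC (3C system) cultured with chemical; relative cell number read at 48 h by sulforhodamine B total-protein staining (0.1% SRB after 10% TCA fixation, 560 nm). Bidirectional fit relative to DMSO.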

[7] = target: Peroxisome proliferator-activated receptor gamma (Homo sapiens) (UniProt P37231); experiment: ATG_PPARg_TRANS: Attagene TRANS-FACTORIAL HepG2 Assay for human Peroxisome Proliferator-activated Receptor-gamma (PPARg) (AID 2283007)
Peroxisome proliferator-activated receptor gamma (Homo sapiens), sequence (P37231 whole entry, looked up, the tested form may be a part): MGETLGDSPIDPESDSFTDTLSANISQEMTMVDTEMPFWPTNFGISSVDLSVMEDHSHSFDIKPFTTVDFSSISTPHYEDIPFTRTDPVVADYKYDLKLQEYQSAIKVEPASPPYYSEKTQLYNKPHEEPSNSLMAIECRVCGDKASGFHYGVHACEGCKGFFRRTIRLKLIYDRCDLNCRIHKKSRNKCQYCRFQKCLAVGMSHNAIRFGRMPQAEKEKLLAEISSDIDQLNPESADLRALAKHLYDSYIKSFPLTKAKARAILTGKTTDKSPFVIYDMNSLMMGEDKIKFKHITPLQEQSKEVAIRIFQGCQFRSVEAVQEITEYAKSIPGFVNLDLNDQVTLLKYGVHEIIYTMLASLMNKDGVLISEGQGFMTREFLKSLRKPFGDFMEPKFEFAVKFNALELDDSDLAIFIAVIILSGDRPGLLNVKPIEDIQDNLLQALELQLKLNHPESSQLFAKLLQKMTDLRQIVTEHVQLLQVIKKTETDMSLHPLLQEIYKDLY
In short: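 After 24 h of chemical exposure, transfected HepG2 cells carrying PPARγ-Gal4 chimera reporter constructs are lysed for RNA. Reporter transcripts are measured by RT-PCR and capillary electrophoresis with fluorescent labelling, and gain of signal is fitted versus DMSO.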

[8] = target: Nuclear receptor subfamily 1 group I member 2 (Homo sapiens) (UniProt O75469); experiment: ATG_PXR_TRANS: Attagene TRANS-FACTORIAL HepG2 Assay for human Pregnane X Receptor (PXR) (AID 2283008)
Nuclear receptor subfamily 1 group I member 2 (Homo sapiens), sequence (O75469 whole entry, looked up, the tested form may be a part): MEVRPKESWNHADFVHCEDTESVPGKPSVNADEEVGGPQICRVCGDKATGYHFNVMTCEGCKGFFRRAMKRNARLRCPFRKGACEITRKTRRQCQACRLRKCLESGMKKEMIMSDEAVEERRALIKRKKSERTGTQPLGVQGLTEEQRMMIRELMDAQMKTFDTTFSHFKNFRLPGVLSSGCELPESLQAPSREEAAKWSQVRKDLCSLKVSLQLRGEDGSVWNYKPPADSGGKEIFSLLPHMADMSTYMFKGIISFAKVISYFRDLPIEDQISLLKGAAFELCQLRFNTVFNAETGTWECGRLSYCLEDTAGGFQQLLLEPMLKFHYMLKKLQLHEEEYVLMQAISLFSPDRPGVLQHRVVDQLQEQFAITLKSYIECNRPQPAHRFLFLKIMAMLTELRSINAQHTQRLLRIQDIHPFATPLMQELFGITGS
In short: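 Measures mRNA induction of a GAL4-UAS-driven reporter in human HepG2 cells transiently expressing PXR fused to Gal4, following 24 h treatment. DMSO served as negative control and baseline.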

[9] = target: human Retinoic Acid Receptor gamma (RARg), RARG (gene 5916) (UniProt P13631); experiment: ATG_RARg_TRANS: Attagene TRANS-FACTORIAL HepG2 Assay for human Retinoic Acid Receptor gamma (RARg) (AID 2283009)
human Retinoic Acid Receptor gamma (RARg), RARG (gene 5916), sequence (P13631 whole entry, looked up, the tested form may be a part): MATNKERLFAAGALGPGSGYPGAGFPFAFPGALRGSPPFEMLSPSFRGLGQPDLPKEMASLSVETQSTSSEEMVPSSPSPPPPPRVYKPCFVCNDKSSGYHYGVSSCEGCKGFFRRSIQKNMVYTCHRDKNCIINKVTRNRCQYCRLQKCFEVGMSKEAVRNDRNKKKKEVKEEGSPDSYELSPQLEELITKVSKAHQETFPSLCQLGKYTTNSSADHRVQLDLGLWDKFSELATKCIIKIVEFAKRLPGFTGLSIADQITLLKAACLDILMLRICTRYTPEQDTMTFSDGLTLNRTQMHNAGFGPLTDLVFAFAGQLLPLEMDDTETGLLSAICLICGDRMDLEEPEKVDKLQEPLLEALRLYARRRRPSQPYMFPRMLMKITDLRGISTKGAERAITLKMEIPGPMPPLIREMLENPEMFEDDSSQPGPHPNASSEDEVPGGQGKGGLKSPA
In short: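 HepG2 transiently transfected with GAL4-UAS reporter units and chimeric NR-Gal4 constructs; 24 h compound exposure. Reporter mRNA quantified by RT-PCR, FAM labeling, HpaI digestion and capillary electrophoresis; gain-of-signal versus DMSO.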

[10] = target: Retinoic acid receptor RXR-alpha (Homo sapiens) (UniProt P19793); experiment: ATG_RXRa_TRANS: Attagene TRANS-FACTORIAL HepG2 Assay for human Retinoid X Receptor alpha (RXRa) (AID 2283012)
Retinoic acid receptor RXR-alpha (Homo sapiens), sequence (P19793 whole entry, looked up, the tested form may be a part): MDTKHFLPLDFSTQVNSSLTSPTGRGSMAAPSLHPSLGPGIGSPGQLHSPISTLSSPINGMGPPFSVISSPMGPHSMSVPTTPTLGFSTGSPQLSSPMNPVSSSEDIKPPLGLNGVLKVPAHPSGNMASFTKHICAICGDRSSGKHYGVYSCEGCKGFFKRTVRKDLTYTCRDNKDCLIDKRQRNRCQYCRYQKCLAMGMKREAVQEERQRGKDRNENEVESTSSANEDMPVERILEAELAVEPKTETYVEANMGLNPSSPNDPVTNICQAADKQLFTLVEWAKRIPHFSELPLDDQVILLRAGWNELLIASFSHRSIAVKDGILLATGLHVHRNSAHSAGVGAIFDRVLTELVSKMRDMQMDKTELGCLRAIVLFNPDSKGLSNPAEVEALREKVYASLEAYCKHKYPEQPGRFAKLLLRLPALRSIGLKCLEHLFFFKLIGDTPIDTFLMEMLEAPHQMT
In short: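 HepG2 cells transiently transfected with GAL4-UAS reporter units and chimeric RXRa-Gal4 protein, treated 24 h. Reporter mRNA measured by RT-PCR, fluorescent labelling, HpaI digestion and capillary electrophoresis. Induction fitted against DMSO.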

[11] = target: human Retinoid X Receptor beta (RXRb), RXRB (gene 6257) (UniProt P28702); experiment: ATG_RXRb_TRANS: Attagene TRANS-FACTORIAL HepG2 Assay for human Retinoid X Receptor beta (RXRb) (AID 2283013)
human Retinoid X Receptor beta (RXRb), RXRB (gene 6257), sequence (P28702 whole entry, looked up, the tested form may be a part): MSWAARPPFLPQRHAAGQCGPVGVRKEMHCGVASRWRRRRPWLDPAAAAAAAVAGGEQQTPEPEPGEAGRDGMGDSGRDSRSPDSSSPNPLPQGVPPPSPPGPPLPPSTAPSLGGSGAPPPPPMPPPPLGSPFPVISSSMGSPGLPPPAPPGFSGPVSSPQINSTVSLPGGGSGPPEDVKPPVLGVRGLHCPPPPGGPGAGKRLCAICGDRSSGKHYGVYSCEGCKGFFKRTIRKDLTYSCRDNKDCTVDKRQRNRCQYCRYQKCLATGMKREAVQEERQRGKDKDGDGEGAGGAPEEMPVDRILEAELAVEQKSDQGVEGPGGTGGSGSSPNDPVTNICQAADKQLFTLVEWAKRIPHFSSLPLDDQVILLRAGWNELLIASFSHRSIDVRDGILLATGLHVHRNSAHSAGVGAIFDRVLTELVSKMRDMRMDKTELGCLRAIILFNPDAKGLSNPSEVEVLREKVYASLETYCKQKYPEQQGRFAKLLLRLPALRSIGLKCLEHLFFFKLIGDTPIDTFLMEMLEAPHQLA
In short: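 HepG2 cells were transiently transfected with multiplexed GAL4-UAS reporters and a chimeric RXRb-Gal4 construct, then exposed for 24 h. Reporter mRNA was quantified by RT-PCR, FAM labeling, HpaI digestion and capillary electrophoresis; gain of signal was scored against DMSO.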

[12] = target: human Thyroid Receptor alpha (THRa1), THRA (gene 7067) (UniProt P10827); experiment: ATG_THRa1_TRANS: Attagene TRANS-FACTORIAL HepG2 Assay for human Thyroid Receptor alpha (THRa1) (AID 2283014)
human Thyroid Receptor alpha (THRa1), THRA (gene 7067), sequence (P10827 whole entry, looked up, the tested form may be a part): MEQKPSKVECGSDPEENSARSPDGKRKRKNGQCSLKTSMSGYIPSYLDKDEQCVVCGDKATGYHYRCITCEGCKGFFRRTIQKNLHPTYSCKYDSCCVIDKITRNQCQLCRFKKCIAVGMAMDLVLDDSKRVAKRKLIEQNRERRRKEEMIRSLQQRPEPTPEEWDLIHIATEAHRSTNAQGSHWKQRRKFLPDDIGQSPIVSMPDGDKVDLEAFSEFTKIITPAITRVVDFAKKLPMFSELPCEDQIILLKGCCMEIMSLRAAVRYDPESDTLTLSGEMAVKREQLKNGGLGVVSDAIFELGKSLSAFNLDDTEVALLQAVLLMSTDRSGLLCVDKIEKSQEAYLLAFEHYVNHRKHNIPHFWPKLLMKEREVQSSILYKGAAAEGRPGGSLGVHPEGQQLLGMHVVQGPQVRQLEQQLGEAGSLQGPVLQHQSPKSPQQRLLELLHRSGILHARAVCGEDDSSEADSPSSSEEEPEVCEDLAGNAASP
In short: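 HepG2 cells transiently transfected with multiplexed GAL4-UAS reporter units for exogenous chimeric THRa1-Gal4; reporter mRNA measured 24 h after dosing by RT-PCR, 6-FAM labelling, HpaI digestion and capillary electrophoresis. Gain-of-signal fitted versus DMSO baseline.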

[13] = read-out: E-selectin (Homo sapiens) (UniProt P16581); experiment: BSK_3C_Eselectin: BioMAP Diversity Plus: 3C Assay for Eselectin Biomarker Activity (AID 2283015; active means hit-call score of the fitted dose curve at least 0.9, where 1 is the maximum; inactive means score below 0.9); conditions: primary human endothelial cells (HUVEC); actives raise or lower the signal
In short: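 Primary human umbilical vein endothelial cells (3C system) were dosed with chemical and cell-surface E-selectin measured by ELISA 24 h later. Bidirectional curve fitting used DMSO as negative control and baseline.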

[14] = read-out: Interleukin-1 alpha (IL1a), IL1A (gene 3552); experiment: BSK_BE3C_IL1a: BioMAP Diversity Plus: BE3C Assay for Interleukin-1 alpha (IL1a) Biomarker Activity (AID 2283016; active means hit-call score of the fitted dose curve at least 0.9, where 1 is the maximum; inactive means score below 0.9); conditions: primary human bronchial epithelial cells; actives raise or lower the signal
In short: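 Human primary bronchial epithelial cells, 24 h chemical exposure; IL-1a quantified by ELISA, fitted bidirectionally against DMSO. Cytotoxicity assessed in parallel by SRB total-protein staining at the time of measurement.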

[15] = read-out: Monocyte Chemoattractant Protein-1 (MCP1), CCL2 (gene 6347); experiment: BSK_3C_MCP1: BioMAP Diversity Plus: 3C Assay for Monocyte Chemoattractant Protein-1 (MCP1) Biomarker Activity (AID 2283017; active means hit-call score of the fitted dose curve at least 0.9, where 1 is the maximum; inactive means score below 0.9); conditions: primary human endothelial cells (HUVEC); actives raise or lower the signal
In short: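 Primary human umbilical vein endothelial cells (3C system) were exposed to test chemical for 24 h, after which MCP-1 was quantified by ELISA. Activity was fitted bidirectionally against DMSO as negative control and baseline.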

[16] = read-out: Monocyte Chemoattractant Protein-1 (MCP1), CCL2 (gene 6347); experiment: BSK_4H_MCP1: BioMAP Diversity Plus: 4H Assay for Monocyte Chemoattractant Protein-1 (MCP1) Biomarker Activity (AID 2283018; active means hit-call score of the fitted dose curve at least 0.9, where 1 is the maximum; inactive means score below 0.9); conditions: primary human endothelial cells (HUVEC); actives raise or lower the signal
In short: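 Human umbilical vein endothelial cells (4H system) exposed to chemicals for 24 h in 96-well format. MCP-1 measured by ELISA; bidirectional fitting against DMSO, with SRB total-protein staining in parallel cultures for cytotoxicity.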

[17] = target: human Peroxisome Proliferator-activated Receptor delta (PPARd), PPARD (gene 5467) (UniProt Q03181); experiment: ATG_PPARd_TRANS: Attagene TRANS-FACTORIAL HepG2 Assay for human Peroxisome Proliferator-activated Receptor delta (PPARd) (AID 2283002)
In short: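 HepG2 cells transiently transfected with GAL4-UAS multiplexed reporter units driven by exogenous chimeric NR-GAL4 proteins; 24 h compound exposure. Reporter mRNA measured by RT-PCR, 6-FAM primer extension, HpaI digestion and capillary electrophoresis; gain of signal fitted relative to DMSO.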

[18] = target: human RAR-related Orphan Receptor beta (RORb), RORB (gene 6096) (UniProt Q92753); experiment: ATG_RORb_TRANS: Attagene TRANS-FACTORIAL HepG2 Assay for human RAR-related Orphan Receptor beta (RORb) (AID 2283010)
human RAR-related Orphan Receptor beta (RORb), RORB (gene 6096), sequence (Q92753 whole entry, looked up, the tested form may be a part): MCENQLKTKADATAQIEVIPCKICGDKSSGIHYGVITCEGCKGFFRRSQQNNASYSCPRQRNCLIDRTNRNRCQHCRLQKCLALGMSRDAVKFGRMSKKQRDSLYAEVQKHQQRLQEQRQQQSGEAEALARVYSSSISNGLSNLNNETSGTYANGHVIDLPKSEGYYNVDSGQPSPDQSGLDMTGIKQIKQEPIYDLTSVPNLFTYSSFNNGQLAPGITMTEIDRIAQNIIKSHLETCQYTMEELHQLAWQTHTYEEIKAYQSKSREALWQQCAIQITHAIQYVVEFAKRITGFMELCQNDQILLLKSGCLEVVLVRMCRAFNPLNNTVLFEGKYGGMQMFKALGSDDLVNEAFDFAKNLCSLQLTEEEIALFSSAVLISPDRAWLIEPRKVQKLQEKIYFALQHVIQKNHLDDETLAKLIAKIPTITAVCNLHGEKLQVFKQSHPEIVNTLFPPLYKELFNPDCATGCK
In short: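 HepG2 cells transiently transfected with GAL4-UAS reporter units expressing chimeric NR-Gal4 protein; reporter mRNA measured 24 h after dosing by RT-PCR, 6-FAM labelling and capillary electrophoresis. Gain-of-signal fitted relative to DMSO baseline.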

[19] = target: human Peroxisome Proliferator-activated Receptor alpha (PPARa), PPARA (gene 5465) (UniProt Q07869); experiment: ATG_PPARa_TRANS: Attagene TRANS-FACTORIAL HepG2 Assay for human Peroxisome Proliferator-activated Receptor alpha (PPARa) (AID 2283001)
In short: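 HepG2 cells transiently transfected with multiplexed GAL4-UAS reporters driven by exogenous chimeric NR-Gal4 proteins; reporter mRNA measured after 24 h dosing. Read-out by RT-PCR, 6-FAM labelling, HpaI digestion and capillary electrophoresis; gain of signal versus DMSO.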

[20] = target: human RAR-related Orphan Receptor gamma (RORg), RORC (gene 6097) (UniProt P51449); experiment: ATG_RORg_TRANS: Attagene TRANS-FACTORIAL HepG2 Assay for human RAR-related Orphan Receptor gamma (RORg) (AID 2283011)
In short: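 Readout: reporter transcript induction (RT-PCR, fluorescent primer extension, capillary electrophoresis) after 24 h compound exposure of transiently transfected HepG2 cells carrying a RORg-Gal4 chimera and GAL4-UAS reporters; DMSO served as baseline, with increasing signal fitted.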

Measured: AC50

E-selectin (Homo sapiens), sequence (P16581 whole entry, looked up): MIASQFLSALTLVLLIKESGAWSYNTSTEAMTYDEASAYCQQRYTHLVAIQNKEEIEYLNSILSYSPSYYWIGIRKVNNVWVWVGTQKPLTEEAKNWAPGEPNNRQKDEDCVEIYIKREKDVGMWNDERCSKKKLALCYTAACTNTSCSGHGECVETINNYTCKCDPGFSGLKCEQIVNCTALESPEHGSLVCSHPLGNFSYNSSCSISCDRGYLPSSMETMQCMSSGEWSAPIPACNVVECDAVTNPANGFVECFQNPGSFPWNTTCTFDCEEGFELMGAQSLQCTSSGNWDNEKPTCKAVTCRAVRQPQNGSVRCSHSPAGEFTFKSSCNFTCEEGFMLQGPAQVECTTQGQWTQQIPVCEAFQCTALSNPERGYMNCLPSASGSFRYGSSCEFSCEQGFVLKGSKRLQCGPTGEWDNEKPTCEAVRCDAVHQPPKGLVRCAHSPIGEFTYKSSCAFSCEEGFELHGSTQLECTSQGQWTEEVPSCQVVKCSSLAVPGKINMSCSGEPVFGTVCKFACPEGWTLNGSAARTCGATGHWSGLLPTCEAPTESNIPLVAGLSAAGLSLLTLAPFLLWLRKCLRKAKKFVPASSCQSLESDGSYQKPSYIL

O=[N+]([O-])c1ccc2c3c(cccc13)CC2
active: [7] 22.7 µM | [8] 2.41 µM | [11] 27.5 µM
not listed: [17] | [18] | [19] | [20]
inactive: all other assays above

CC(C)(c1ccccc1)c1ccc(O)c(C(C)(C)c2ccccc2)c1
inactive: [17] | [4] | [5] | [7] | [10] | [12]
active: [1] 9.15 µM | [2] 9.16 µM | [3] 11.1 µM | [6] 6.91 µM | [8] 0.148 µM | [11] 1.66 µM | [13] 10.6 µM | [14] 28.5 µM | [15] 10.8 µM | [16] 7.28 µM

CCOP(=S)(OCC)SCCS(=O)(=O)CC
inactive: [1] | [2] | [3] | [6] | [10] | [12] | [13] | [14] | [15] | [16]
active: [8] 7.88 µM

O=C1C2(Cl)C3(Cl)C4(Cl)C(Cl)(Cl)C5(Cl)C3(Cl)C1(Cl)C5(Cl)C24Cl (stereo not given)
active: [1] 10.2 µM | [2] 10.4 µM | [3] 10.8 µM | [6] 4.9 µM | [8] 2.11 µM and 2.9 µM and 6.2 µM | [11] 2.67 µM and 7.57 µM | [12] 4.37 µM and 56.4 µM | [13] 11.7 µM | [14] 9.67 µM | [15] 9.53 µM | [16] 8.77 µM
inactive: [17] | [4] | [5] | [7] | [8] | [9] | [18] | [10] | [11] | [12]

ClC1(Cl)C2(Cl)C3(Cl)C4(Cl)C(Cl)(Cl)C5(Cl)C3(Cl)C1(Cl)C5(Cl)C24Cl (stereo not given)
inactive: [1] | [2] | [17] | [3] | [6] | [8] | [18] | [13] | [14] | [15] | [16]

ClC1=C(Cl)[C@]2(Cl)[C@H]3[C@H]([C@H]4C=C[C@H]3C4)[C@@]1(Cl)C2(Cl)Cl
active: [1] 3.97 µM | [2] 20 µM | [6] 20 µM | [7] 64 µM | [8] 0.794 µM | [15] 3.97 µM | [16] 0.748 µM
inactive: [3] | [12] | [13] | [14]

COc1ccccc1OC
inactive: [19] | [17] | [4] | [8] | [18] | [20] | [10] | [11]

Nc1ccc(N=Nc2ccc(-c3ccc(N=Nc4c(S(=O)(=O)O)cc5cc(S(=O)(=O)O)c(N=Nc6ccccc6)c(O)c5c4N)cc3)cc2)c(N)c1
inactive: [19] | [17] | [5] | [7] | [8] | [11]
